# Compound activity: PubChem BioAssay, several laboratories
# Peg3 prom inh-1 – reduces Peg3 promoter-driven luciferase expression in HeLa. HeLa PEG-Prom luciferase reporter, luminescence, overnight. inhibition, % at 20 µM. 1.7% of 360,000 active. AID 588405;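 active = inhibition of at least 50% at 20 µM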
# Shn3 inh set2 – inhibitors of Schnurri-3 3'UTR reporter in osteoblasts | Clone20 osteoblast Shn3 3'UTR firefly luciferase, 24 h | inhibition, % at 12.5 µM | 0.52% of 360,000 active | AID 588674;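 active = mean inhibition of at least 75% with every replicate also reaching 75%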;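 also: 0% = median of neutral control wells and 100% = pilot-screen positive control compound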
# KKLEB cytotox – counter-screen for CF NF-kB inhibitors: cytotoxicity. KKLEB CF airway cells viability, ATPlite luminescence, overnight; active compounds read low; cells stimulated with P. aeruginosa culture filtrate. activity change (cytotoxicity), % at 5 µM. 0.36% of 360,000 active. AID 602141;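 active = corrected activity change at or below -50% at 5 µM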
# CF NFkB inh – inhibitors of cystic fibrosis induced NF-kB | KKLEB NF-kB-GFP reporter, PAF-induced, GFP fluorescence overnight | 0.86% of 360,000 active | inhibition, % at 5 µM | AID 588850;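 active = at least 50% inhibition at 5 µM, scaled per plate between neutral and stimulator controls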;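 also: PAF is a Pseudomonas aeruginosa culture filtrate used as stimulus; plate controls were PAF-stimulated DMSO wells for no effect and unstimulated DMSO wells for full effect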
# HIF-2a inh – blocks HIF-2a reporter activity. 786-0 RCC cells HIF-2a reporter, luciferase luminescence, overnight. inhibition, % at 18.8 µM. 0.72% of 360,000 active;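 active = inhibition of the luminescence signal of 40% or more relative to plate controls, in a single-dose primary screen at 18.75 µM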
# MITF TRPM1 inh – reduces MITF-dependent TRPM1 promoter luciferase signal; SK-MEL-5 TRPM1 promoter luciferase, 24 h; inhibition, % at 12.5 µM; 0.83% of 330,000 active; AID 488899;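 active = mean inhibition across replicates of 60% or more, whatever share of single replicates reaches that level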
# Peg3 prom inh-2 – Peg3 promoter inhibition confirmation; 84% of 1,300 active; shares compounds with Peg3 prom inh-1; inhibition, % at 20 µM; HeLa PEG-Prom luciferase reporter, luminescence, overnight;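 active = at 20 µM dose, 40% or more inhibition averaged across four replicates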
# CF NFkB inh conf – confirmation of cystic fibrosis induced NF-kB inhibitors; AID 602472; shares compounds with CF NFkB inh; inhibition, % at 5 µM; 64% of 1,300 active; KKLEB CF airway cells, PAF-induced NF-kB-GFP fluorescence, overnight; in the data active = inhibition above about 40%;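 also: stimulus PAF is a Pseudomonas aeruginosa filtrate and not platelet activating factor; plate controls were DMSO wells with stimulus for no effect and unstimulated DMSO wells for full effect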
# * hit, by the source's call; nt = no result shown. The list is not random: actives were taken first. Their share in the collection is about 2.7%.
SMILES,Peg3 prom inh-1,Shn3 inh set2,KKLEB cytotox,CF NFkB inh,HIF-2a inh,MITF TRPM1 inh,Peg3 prom inh-2,others
C[C@@H]1CN([C@@H](C)CO)C(=O)CCCn2nncc2CO[C@H]1CN(C)C(=O)Oc1ccc2ccccc2c1,13,6,17,-42,-1,nt,nt,
CC[C@@H](O)C[C@H]1CCC[C@@]2(C[C@@H]3OC(=O)/C=C/[C@@](C)(O)[C@@H](O)[C@H](C)[C@@H](O)[C@H](OC4CCC(N(C)C)C(C)O4)[C@@H](O)[C@](C)(O)CCCCC/C=C/[C@@H]4CC(C)(C)O[C@@]4(O)C[C@H](O2)[C@H]3C)O1 (some centres not stated),89*,90*,8,28,-15,76*,93*,
CS(=O)(=O)c1ccc(C2=C(CNC(=O)c3nccs3)[C@H]3CC[C@@H](C2)N3CCOc2ccccc2)cc1,-3,9,-13,20,-6,nt,nt,
Cc1cccc(C)c1-n1nnnc1C(c1cccs1)N1CCC2(CC1)C(=O)NCN2c1ccccc1 (configuration not stated),35,10,-20,31,-21,nt,nt,
CC12CC(=O)C3C(CCC4CC(=O)C=CC43C)C1CCC2=O (configuration not stated),1,8,19,66*,23,-2,nt,CF NFkB inh conf=5
CCC1(OC(=O)CN)C(=O)OCc2c1cc1n(c2=O)Cc2cc3ccccc3nc2-1 (configuration not stated),84*,2,-34,79*,34,80*,73*,
CC(C)C(O)(C(=O)OCC1=CCN2CCC(O)C12)C(C)O (configuration not stated),-1,3,-4,17,6,nt,nt,
O=c1c2ccccc2nc(CSc2ncnc3nc[nH]c23)n1-c1ccc(Cl)c(Cl)c1,60*,20,-6,1,27,3,45*,
COc1cccc(C(c2nnnn2-c2c(C)cccc2C)N2CCC(n3c(=O)[nH]c4ccccc43)CC2)c1OC (configuration not stated),58*,-2,-6,20,-4,nt,42*,
COc1ccc(-n2c(/C=C/c3ccc(O)c(OC)c3)nc3ccccc3c2=O)cc1,56*,5,-27,33,24,4,69*,
O=c1[nH]c(=S)[nH]c(O)c1N=Nc1ccc(SC(F)F)cc1,-211,-48,-5,2,-370,-17,nt,
Cc1cc(C)cc(N2C(=O)NC(=O)/C(=C\c3cccn3-c3ccc(Cl)cc3)C2=O)c1,104*,30,4,20,15,51,56*,
C=CCN1C(=O)NC(=O)/C(=C\c2ccc(-c3ccccc3[N+](=O)[O-])o2)C1=O,20,38,1,5,34,33,nt,
COc1ccc(OC(=O)N(C)C[C@@H]2OCc3cnnn3CCCC(=O)N([C@H](C)CO)C[C@H]2C)cc1,6,-3,25,-5,2,nt,nt,
CC12CC[C@H]3[C@@H](CCC4(O)C[C@H](O)CCC34/C=N/NC(=O)c3ccc(O)cc3)C1(O)CCC2C1=CC(=O)OC1 (some centres not stated),0,nt,4,5,12,-12,nt,
N#CC1C(C#N)C2CCC1C1C2N1c1ccccc1 (configuration not stated),-28,27,1,8,10,7,nt,
Cn1cccc1/C=C1/C(=O)NC(=O)N(C(C)(C)C)C1=O,4,-54,4,0,17,-1,nt,
CCOC(=O)c1c(-n2c(C)cc(C=C3C(=O)NC(=S)NC3=O)c2C)sc2c1CCCC2,109*,63,5,34,77*,64*,62*,
COc1ccc(-n2nnnc2C(CCSC)N2CCC(n3c(=O)[nH]c4ccccc43)CC2)cc1 (configuration not stated),56*,18,-24,81*,-16,nt,42*,CF NFkB inh conf=70*
CC(=O)OC1CC[C@]2(C#N)[C@H]3CC[C@]4(C)[C@H](C5C=CC(=O)O5)CCC4(O)C3CCC2(O)C1 (some centres not stated),76*,-14,-15,22,4,34,87*,
Cc1ccccc1-c1ccc2n1Cc1cnnn1-c1ccccc1-2,-3,-12,-21,6,15,-6,nt,
O=[N+]([O-])c1ccc(NC2CCN(Cc3ccccc3)CC2)c2ccncc12,67*,16,-8,-18,29,18,78*,
O=P1(c2ccccc2)Nc2ccccc2N1c1ccccc1 (configuration not stated),-27,5,6,19,1,3,nt,
CCCCn1nnnc1C(CCSC)N1CCC(n2c(=O)[nH]c3ccccc32)CC1 (configuration not stated),52*,16,9,-23,-8,nt,68*,
COc1cccc(NP(=O)(Oc2ccc(Cl)cc2)Oc2ccc(Cl)cc2)c1,-27,10,-5,-4,13,-11,nt,
SMILES,Peg3 prom inh-1,Shn3 inh set2,KKLEB cytotox,CF NFkB inh,HIF-2a inh,MITF TRPM1 inh,Peg3 prom inh-2,others
N#Cc1ccc(Cn2cc(C=O)c3ccccc32)cc1,74*,-2,-1,7,5,-86,61*,
CCC1C2CC3C4N(C)c5ccccc5C45CC(C2C5O)N3C1O (configuration not stated),3,-7,-3,1,8,nt,nt,
CC[n+]1c(-c2ccccc2)c2cc(N)ccc2c2ccc(N)cc21,55*,40,0,-66,2,nt,87*,
O=C1NC(=S)NC(=O)C1=Cc1cccn1-c1ccc(O)cc1,71*,16,2,26,56*,94*,49*,
CC(=O)OC1(C)CC(C)C(=O)C(C(O)CC2CC(=O)NC(=O)C2)C1 (configuration not stated),105*,95*,-44,81*,77*,84*,98*,CF NFkB inh conf=114*
C[n+]1c(-c2ccccc2)sc2ccccc21,-7,-41,2,-9,5,19,nt,
Cc1cccc(N2C(=O)NC(=O)/C(=C\c3cnc(-c4ccccc4)nc3)C2=O)c1,-17,23,1,14,-8,5,nt,
O=C1NCN(c2ccccc2)C12CCN(C(c1cccs1)c1nnnn1Cc1ccccc1)CC2 (configuration not stated),50*,0,-2,-11,16,nt,40*,
CCOC(=O)[C@]12Cc3cc(C)ccc3[C@H]1N(Cc1ccccc1)C(=O)c1ccccc12,65*,7,15,-24,17,-1,34,
CCOC(=O)CC1c2ccccc2-n2nncc2CN1CC1CCCCC1 (configuration not stated),-2,-4,7,-4,8,nt,nt,
Cc1ncoc1C(=O)NCC1=C(c2ccc(S(C)(=O)=O)cc2)C[C@@H]2CC[C@H]1N2Cc1ccco1,-17,-13,4,-12,-6,nt,nt,
Cc1[nH]c2ccc(OC(F)(F)F)cc2c1CCNCc1cccc([N+](=O)[O-])c1,82*,44,-14,13,-26,-13,58*,
